# TSHR antagonist – blocks TSH signaling through the human TSH receptor; TSHR-expressing cells, TSH-stimulated cAMP HTRF, 2 h; hits give low values; activity change, negative = inhibition, % at 11.5 µM; 330,000 compounds, 0.2% hits;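 active = activity change below a set negative limit, meaning inhibition stronger than a set level, cut at about -70% in these data; inconclusive = activity change between two set negative limits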; note: % is set by controls: 0 for no effect and ±100 for the full control effect
#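 Freshly harvested TSHR cells receive pin-tooled compound, then EC80 TSH at 4nM final. After 2 hours at 37 deg C, antibody in lysis buffer and cAMP-d2 are added; 30 minutes at ambient temperature precede the HTRF read.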
# TCR activator – T cell receptor activation | primary human leukocytes, anti-CD3, IL-2 HTRF, 48 h | Potency, µM (doses to about 9.22 µM), for the others: top-dose activation of IL-2 secretion, hits mostly activators | 330,000 tested, under 10 active | AID 504894; note: % of control where 0% means no effect
#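 Human primary leukocytes + a-CD3 beads + cpd, 48 hr; IL-2 in supernatant by HTRF (ex 320nm / em 665nm). No co-stimulatory signal supplied.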
# RXFP1 agonist – activates the human relaxin receptor RXFP1. Q9HBX9. 370,000 compounds, 0.3% hits. HEK293T-RXFP1 cAMP TR-FRET, 30 min; response scale: percent of porcine relaxin response, buffer zero. Potency, µM (series often up to 57.5 µM), for inactives: at the highest dose activation, most hits filed as activators. AID 2676; note: potency is the fitted concentration of half-maximal effect; % is set by controls: 0 for no effect and ±100 for the full control effect; nearly all actives have a fitted effect of over 60% in size
#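 Agonist response is measured as cAMP accumulation in an RXFP1-transfected HEK293T line under PDE4 inhibition. Values are scaled between buffer-only and 29 nM porcine relaxin, and EC50s come from standard Hill equation fits.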
# RXFP1 antag – antagonists of human relaxin receptor RXFP1; Q9HBX9; HEK293-RXFP1, relaxin-stimulated cAMP HTRF, 30 min; hits give low values; activity change, negative = inhibition, % at 57.5 µM; 350,000 compounds, 0.59% hits;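 active = activity change of -60% or lower, but not beyond a set lower limit; inconclusive = change between -60% and -40%, or beyond the set limit; inactive = change above -40%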; note: % is set by controls: 0 for no effect and ±100 for the full control effect
# PTHR1 ag – PTHR1 (human) receptor agonism; HEK293 GP2 PTHR1 cells, GloSensor cAMP luminescence, 1 h; Potency, µM (highest dose often 115 µM), inactives show top-dose activation, most hits filed as activators; 410,000 compounds, 0.075% hits; AID 743266; note: potency is the fitted concentration of half-maximal effect; nearly all actives have a fitted effect of over 55% in size
#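 HEK-293-derived GP2 cells expressing PTHR1 and a GloSensor cAMP reporter, 3,000/well, plated overnight, given luciferin plus IBMX (each 0.5 mM as added) for 1 h at 37 °C, then compound for 1 h at 37 °C. Luminescence was read after 15 min at room temperature.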
# NPSR antagonist – antagonists of human neuropeptide S receptor cAMP signaling | AID 1461 | Potency, µM (titrated, usually from 38.3 µM), inactives show at the highest dose activity change, negative = inhibition, hits mostly inhibitors | Q6W5P4 | 220,000 compounds, 1% hits | CHO-NPSR cells, cAMP TR-FRET, antagonist mode; note: potency is the fitted concentration of half-maximal effect; % is set by controls: 0 for no effect and ±100 for the full control effect; nearly all actives have a fitted effect of over 50% in size
# Target sequence (Q6W5P4 whole entry, looked up): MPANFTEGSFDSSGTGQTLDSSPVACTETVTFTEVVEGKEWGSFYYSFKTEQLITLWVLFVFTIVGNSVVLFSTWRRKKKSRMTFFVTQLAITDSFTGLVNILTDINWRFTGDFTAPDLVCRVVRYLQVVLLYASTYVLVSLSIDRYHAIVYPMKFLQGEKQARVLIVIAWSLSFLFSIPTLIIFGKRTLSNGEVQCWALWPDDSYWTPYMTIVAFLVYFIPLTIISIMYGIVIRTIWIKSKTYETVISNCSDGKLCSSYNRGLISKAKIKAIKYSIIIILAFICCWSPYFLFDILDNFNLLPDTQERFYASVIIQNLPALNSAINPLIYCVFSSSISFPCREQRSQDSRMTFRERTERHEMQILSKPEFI
# Starred values were filed as active, the others as inactive; i = inactive; ? = inconclusive; . = not tested or not shown; [ ] = remark or other dose. This excerpt belongs to a sample that is enriched for hits. Unless noted, calls come from the whole dose curve; as a rule, active = well fitted curve in the direction sought with a large enough effect; inconclusive = small, poorly fitted or top-dose-only effect, or another doubt; inactive = no such curve, though single readings can be large; an effect the other way counts as inactive or inconclusive.
SMILES,TSHR antagonist,TCR activator,RXFP1 agonist,RXFP1 antag,PTHR1 ag,NPSR antagonist
CCOC(=O)c1cc(S(=O)(=O)NCc2cccc(Cl)c2)[nH]n1,.,.,0%,-19,i,.
NC(=O)NS(=O)(=O)c1ccc(Cl)cc1,.,.,.,10,.,.
Nc1ccc(C(=O)OCC(O)CO)cc1 (centres undefined),.,.,.,9,.,.
COc1ccc(-n2cc(-c3ccccc3)c3c(Nc4ccc(OC)c(OC)c4)ncnc32)cc1,.,.,1%,-25,i,.
N/C(Cc1ccc([N+](=O)[O-])cc1)=N\OC(=O)Cc1ccc(Cl)cc1,-77*,1%[46.1 µM],-4%,-15,i,-10%[46.1 µM]
O=C(CCl)Nc1nc(-c2ccco2)c(-c2ccco2)s1,-22,24%[46.1 µM],0%,?,-17%,-36%
CCOc1ccccc1NC(=O)CN1C(=O)COc2ccc(S(=O)(=O)NC3CCCC3)cc21,.,.,-2%,8,-4%,.
COc1ccc(CN(CC(=O)NCCC(C)C)C(=O)CCC(=O)Nc2nccs2)cc1,6,-4%,-4%,-69*,-20%,.
CCCCCC(O)(c1ccccc1)C(CN1CCOCC1)c1ccccc1 (centres undefined),-7,5%,0%,-64*,-9%,.
CCCOc1ccccc1Cn1c(=O)sc2ccccc21,.,.,0%,-62*,i,.
CCC(=O)c1ccc(OC(=O)Cc2ccc(OC)cc2)cc1,3,-1%,-1%,-113*,i,.
CCN(CC)CCOC(=O)c1ccc(NC(=O)/C=C/c2cccs2)cc1,-1,0%[46.1 µM],2%,2,-9%,-19%
Cc1cccc(CNC(=O)C2CCN(c3nc4ccc(Cl)cc4[nH]3)CC2)c1,.,.,5%,-72*,-16%,.
CN(Cc1ccccc1)c1nnc(NC(=O)Nc2cccc(Br)c2)s1,.,.,-1%,-16,i,.
Cc1nn(CCc2nn[nH]n2)c2nc(-c3ccc(C4CCCCC4)cc3)cc(C(F)(F)F)c12,-42,7%,0%,-18,-18%,13µM*
Cc1ccc(CCNC(=O)C2CCN(S(=O)(=O)c3cccc4cccnc34)CC2)cc1,-107*,5%,3%,-6,-16%,.
O=C(CC1C(=O)NCCN1Cc1ccc(-c2ccccc2)cc1)NCC1CC1 (centres undefined),-18,0%,-1%,-61*,-42%,-14%
CCCn1c(SCc2nc(-c3ccc(OC)c(OC)c3)no2)nnc1-c1ccccc1,.,.,1%,.,-28%,.
CC(=C(CCOC(=O)C(C)C)SSC(CCOC(=O)C(C)C)=C(C)N(C=O)Cc1cnc(C)nc1N)N(C=O)Cc1cnc(C)nc1N,.,.,.,-10,.,.
O=C(Nc1ncccn1)c1ccc([N+](=O)[O-])o1,17,3%,18µM*,12,i,0%
O=C(C=C=Nc1ccccc1)C(=O)N=C=Cc1ccccc1,-27,-2%,-2%,-61*,-26%,?
COc1cccc(C2C(C(=O)c3cc4cccc(OC)c4o3)=C(O)C(=O)N2c2cc(C)on2)c1OC (centres undefined),1,5%,?,3,-24%[57.5 µM],6.3µM*
COc1cc([N+](=O)[O-])ccc1NC(=O)COC(=O)c1n[nH]c2ccccc12,-6,-9%[46.1 µM],4%,2,-31%,-17%
O=C(NNC(=O)c1cc(-c2ccccc2)nc2ccccc12)Nc1cccc(Cl)c1,-17,6%,1%,-24,-16%,?
CCCc1nnc(NC(=O)c2nc(S(=O)(=O)Cc3cccc(C)c3)ncc2Cl)s1,?,-7%,-1%,-36,-96%,.
SMILES,TSHR antagonist,TCR activator,RXFP1 agonist,RXFP1 antag,PTHR1 ag,NPSR antagonist
CCc1cc2ccc(OC)cc2nc1SCC(=O)Nc1cc(C)on1,38,-9%,?,-4,i,10µM*
Cn1c(/C=C/c2ccc([N+](=O)[O-])o2)nc2ccccc2c1=O,-19,-6%,11%,4,-10%,10µM*
COCCOCC(OC)OC,.,.,.,-10,.,.
CCc1ccccc1NC(=O)Nc1c[nH]c(=O)[nH]c1=O,.,.,0%,-12,-19%,.
CCN(CC)CCCNC(=O)c1cc2c(-c3ccc(Cl)cc3)nn(C)c2s1,-1,-10%,0%,.,-20%,?
CCN(CC)C(=O)C1CN2CCc3cc(OC)c(OC)cc3C2CC1OC(C)=O (centres undefined),.,.,.,-4,.,.
CCc1ccc(CN(C(=O)c2ccc(OC)cc2)C2CCS(=O)(=O)C2)cc1 (centres undefined),.,.,3%,-10,-24%,.
OCCN1CCN(CCCN2c3ccccc3Sc3ccc(Cl)cc32)CC1,-11,2%,-2%,?,-7%,?
COc1cc(C(=O)NCC2CCCN2S(=O)(=O)c2cccs2)cc(OC)c1OC (centres undefined),5,0%,1%,-82*,i,.
O=C(O)Cc1ccc2c(c1)C(=O)c1ccccc1CO2,.,.,.,-22,.,.
COc1ccc(-c2nc3sc(CCNS(=O)(=O)c4c(C)cc(C)cc4C)c(C)n3n2)cc1,.,.,2%,-18,-61%,.
O=C(Nc1ccc(F)cc1F)N1CCc2c(sc3c2CCCC3)C1c1ccc(F)cc1 (centres undefined),.,.,-1%,-36,-6%,.
COc1ccc(-n2c(SCC(=O)Nc3ccc(Br)cc3)nc(O)cc2=O)cc1,-16,-2%,0%,-66*,-27%,-10%
O=c1[nH][nH]c2cc(=O)n(-c3cccc(C(F)(F)F)c3)nc12,-1,-4%,2%,-7,-23%,-10%
Nc1ccc(-c2nc3cc(N)ccc3o2)cc1,22,-4%,?,19,-16%,.
CCN(CC)S(=O)(=O)c1ccc2c(c1)N(CC(=O)NCc1ccccn1)C(=O)CO2,-9,1%,25µM*,43,i,3%
COc1cccc(C2C(C(=O)c3cc4ccccc4o3)=C(O)C(=O)N2c2cc(C)on2)c1OC (centres undefined),27,1%,?,12,-4%[57.5 µM],3.2µM*
CCOc1cc(/C=C/c2ccc3cccc([N+](=O)[O-])c3n2)cc(Cl)c1O,-72*,4%[46.1 µM],-1%,-27,-1%,?
COc1ccc(N(Cc2cccs2)C(=O)COc2cccc(C)c2C)cc1,.,.,0%,-72*,-28%,.
COc1ccc(-c2cc(-c3nc4ccccn4c3NCc3ccccc3)ccc2OC)cc1,-97*,7%,.,.,-95%,.
CCN1CCN(C(c2cccs2)C(C)NC(=O)C(=O)N2CCCCC2)CC1 (centres undefined),0,8%,1%,?,i,.

# Screening results: PubChem, National Center for Advancing Translational Sciences (NCATS)
